Laboratory results: PubChem BioAssay (NCI)
This is part of a sample that, as a whole, favours compounds with a hit. Of some 79,000 tested, about 15% had one in any assay. Activity calls are given as the source filed them. No stated cut-off is given here; in the data, active means growth inhibition above about 70%; inactive means the rest.

Assays:
[1] = NCI Yeast Anticancer Drug Screen. Data for the rad50 strain (AID 155);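 further: 0% = growth of vehicle-only cultures of the same strain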; details: S. cerevisiae rad50 strain growth inhibition, stronger effect = higher value
How it was run: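 Relative growth inhibition (compound vs vehicle) was measured in yeast with a defined repair-gene alteration.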

[2] = NCI Yeast Anticancer Drug Screen. Data for the mec2-1 strain (AID 157); details: S. cerevisiae mec2-1 strain, stronger effect = higher value
How it was run: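 Strain: mec2-1 (DNA repair/cell cycle alteration). Compound exposure, then growth measured; inhibition expressed relative to vehicle.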

[3] = NCI Yeast Anticancer Drug Screen. Data for the sgs1 mgt1 strain (AID 161);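 further: 0% = growth of cultures given vehicle only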; details: S. cerevisiae sgs1 mgt1 strain, stronger effect = higher value
How it was run: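 Inhibition of yeast growth, normalised to vehicle-treated controls, is reported for a strain bearing genetic alterations in DNA damage repair.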

[4] = NCI Yeast Anticancer Drug Screen. Data for the cln2 rad14 strain (AID 165);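 further: 0% = growth equal to vehicle treated cultures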; details: S. cerevisiae cln2 rad14 strain, stronger effect = higher value
How it was run: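 Compounds are applied to the cln2 rad14 yeast strain, and growth is then compared with that of vehicle-treated cultures to give inhibition.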

[5] = NCI Yeast Anticancer Drug Screen. Data for the bub3 strain (AID 167); details: S. cerevisiae bub3 mutant strain, stronger effect = higher value
How it was run: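 Screening used yeast with an engineered genetic alteration affecting cell cycle control. Compound-exposed cultures were compared with vehicle cultures, and reduced growth was taken as inhibition.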

[6] = NCI Yeast Anticancer Drug Screen. Data for the mlh1 rad18 strain (AID 175); details: S. cerevisiae mlh1 rad18 strain growth inhibition, stronger effect = higher value
How it was run: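 Read-out is yeast growth inhibition, calculated against vehicle-only controls. The compound was applied to a strain engineered with DNA damage repair alterations.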

[7] = at 5.0 µM (retest, dose inferred, filed as 0.5)
[8] = at 50.0 µM (retest, dose inferred, filed as 5.0)

Measured: growth inhibition

Nc1nc(-c2cc3cc(Cl)ccc3o2)cs1
inactive: [1]; [7] 47% | [1]; at 50.0 µM 1.1% | [2]; [7] 34% | [2]; [8] 61% | [2]; at 50.0 µM -6.7% | [3]; [7] 39% | [3]; at 50.0 µM 24.4% | [4]; [7] 35% | [4]; [8] 50% | [4]; at 50.0 µM 15.8% | [5]; [7] 46% | [5]; at 50.0 µM 43.7% | [6]; [7] 51% | [6]; at 50.0 µM -4.25%
active: [1]; [8] 75% | [3]; [8] 75% | [5]; [8] 71% | [6]; [8] 79%

O=C1O/C(=C(/Cl)c2c3ccccc3cc3ccccc23)c2ccccc21
inactive: [1]; [7] -22% | [2]; [7] -13% | [3]; [7] -15% | [4]; [7] -4% | [4]; at 50.0 µM 68.7% | [5]; [7] -25% | [6]; [7] 27%
active: [1]; [8] 95% | [1]; at 50.0 µM 81.1% | [2]; [8] 92% | [2]; at 50.0 µM 80.2% | [3]; [8] 96% | [3]; at 50.0 µM 82.3% | [4]; [8] 94% | [5]; [8] 95% | [5]; at 50.0 µM 84.5% | [6]; [8] 95% | [6]; at 50.0 µM 82.2%

O=C(c1ccc(Oc2ccccc2)cc1)C(C(c1ccccc1)N1CCOCC1)N1CCOCC1 (stereo not given)
active: [3]; [8] 81% | [3]; at 50.0 µM 88.8% | [5]; at 50.0 µM 73% | [6]; at 50.0 µM 75.4%
inactive: [1]; [7] -5% | [1]; [8] 35% | [1]; at 50.0 µM 61.1% | [2]; [7] 12% | [2]; [8] 59% | [2]; at 50.0 µM 62.9% | [3]; [7] -9% | [4]; [7] -3% | [4]; [8] -1% | [4]; at 50.0 µM 54.4% | [5]; [7] 0% | [5]; [8] 61% | [6]; [7] 20% | [6]; [8] 60%

c1ccc2c(c1)CCc1[nH]c3c(c1-2)-c1ccccc1CC3
inactive: [1]; [7] 24% | [2]; [7] 16% | [3]; [7] 21% | [4]; [7] 62% | [5]; [7] 69% | [6]; [7] 31%
active: [1]; [8] 94% | [1]; at 50.0 µM 87.5% | [2]; [8] 96% | [2]; at 50.0 µM 91.2% | [3]; [8] 94% | [3]; at 50.0 µM 90.4% | [4]; [8] 95% | [4]; at 50.0 µM 88.4% | [5]; [8] 94% | [5]; at 50.0 µM 89.8% | [6]; [8] 91% | [6]; at 50.0 µM 86.3%

COC(=O)C(=O)C(C(=O)C(=O)Nc1ccc(C)cc1C)c1nc2ccccc2[nH]c1=O (stereo not given)
inactive: [1]; [7] 21% | [1]; [8] 21% | [1]; at 50.0 µM 17% | [2]; [7] 8% | [2]; [8] 8% | [2]; at 50.0 µM 20.8% | [3]; [7] -2% | [3]; [8] -2% | [3]; at 50.0 µM 39.2% | [4]; [7] 5% | [4]; [8] 5% | [4]; at 50.0 µM -57.3% | [5]; [7] -6% | [5]; [8] -6% | [5]; at 50.0 µM 34% | [6]; [7] 7% | [6]; [8] 7% | [6]; at 50.0 µM 49.8%

C[C@]12CC[C@H](O)C[C@@H]1CC[C@@H]1[C@@H]2CC[C@]2(C)C=CC[C@@H]12
inactive: [1]; [7] -3% | [1]; [8] 2% | [1]; at 50.0 µM 49.4% | [2]; [7] -7% | [2]; [8] -4% | [2]; at 50.0 µM 33.4% | [3]; [7] -21% | [3]; [8] 1% | [3]; at 50.0 µM 46.8% | [4]; [7] -6% | [4]; [8] 0% | [5]; [7] 9% | [5]; [8] 23% | [6]; [7] -24% | [6]; [8] 33% | [6]; at 50.0 µM 58.8%
active: [4]; at 50.0 µM 77.5% | [5]; at 50.0 µM 95.1%

CCC[CH2][Sn]([CH2]CCC)([O]C(=O)c1ccc(C)c(N)c1)[O]C(=O)c1ccc(C)c(N)c1
active: [1]; [7] 98% | [1]; [8] 98% | [1]; at 50.0 µM 91.7% | [2]; [7] 92% | [2]; [8] 92% | [2]; at 50.0 µM 92% | [3]; [7] 96% | [3]; [8] 96% | [3]; at 50.0 µM 92.5% | [4]; [7] 96% | [4]; [8] 96% | [4]; at 50.0 µM 91.3% | [5]; [7] 90% | [5]; [8] 90% | [5]; at 50.0 µM 89% | [6]; [7] 97% | [6]; [8] 97% | [6]; at 50.0 µM 87.5%

O=C1Nc2c(Cl)cc(Cl)cc2/C1=N/N=C/c1ccccc1O
inactive: [1]; [7] 12% | [1]; [8] 41% | [1]; at 50.0 µM 3.5% | [2]; [7] 13% | [2]; [8] 42% | [2]; at 50.0 µM 17.1% | [3]; [7] 10% | [3]; [8] 41% | [4]; [7] 15% | [4]; [8] 48% | [5]; [7] 18% | [5]; [8] 54% | [6]; [7] 15%
active: [3]; at 50.0 µM 87.2% | [4]; at 50.0 µM 89.8% | [5]; at 50.0 µM 88.2% | [6]; [8] 72% | [6]; at 50.0 µM 91%

COc1ccc(OC)c(/C=C/c2ccnc3ccccc23)c1
inactive: [1]; [7] -3% | [2]; [7] -1% | [3]; [7] -2% | [4]; [7] -4% | [5]; [7] -1% | [6]; [7] -2%
active: [1]; [8] 98% | [1]; at 50.0 µM 96.3% | [2]; [8] 97% | [2]; at 50.0 µM 95.3% | [3]; [8] 98% | [3]; at 50.0 µM 97.2% | [4]; [8] 97% | [4]; at 50.0 µM 94.3% | [5]; [8] 97% | [5]; at 50.0 µM 95% | [6]; [8] 97% | [6]; at 50.0 µM 95.6%

Clc1ccc2c(Cl)c3c(nc2c1)CCCC3
inactive: [1]; [7] -1% | [2]; [7] 2% | [3]; [7] 2% | [3]; at 50.0 µM 48.1% | [4]; [7] 0% | [5]; [7] 3% | [6]; [7] -5%
active: [1]; [8] 98% | [1]; at 50.0 µM 99% | [2]; [8] 99% | [2]; at 50.0 µM 99.5% | [3]; [8] 99% | [4]; [8] 99% | [4]; at 50.0 µM 99.3% | [5]; [8] 98% | [5]; at 50.0 µM 99.5% | [6]; [8] 94% | [6]; at 50.0 µM 99.2%
